High-throughput results deposited in PubChem by National Center for Advancing Translational Sciences (NCATS).
JMJD2E inh: qHTS Assay for Inhibitors of Human Jumonji Domain Containing 2E (JMJD2E). Potency, µM (doses to about 57.1 µM), inactives show at the top dose activity change, negative = inhibition, hits mostly inhibitors. 230,000 tested, 1.6% active. JMJD2E catalytic domain, FDH-coupled NADH fluorescence (FDH is formaldehyde dehydrogenase). AID 2147, 2009. Lysine-specific demethylase 4E (Homo sapiens), B2RXH2; active = well fitted inhibition curve with a large enough effect, not every such curve was filed as active; inconclusive = small, poorly fitted or top-dose-only effect, or another doubt; inactive = no such curve, though single readings can be large or run the other way;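 also: potency is read from the fitted curve at half-maximal effect; 0% = wells with enzyme and -100% = buffer wells without enzyme; nearly all actives have a fitted effect of over 50% in size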
HP1b binding inh: HTS for Inhibitors of HP1-beta Chromodomain Interactions with Methylated Histone Tails. Chromobox protein homolog 1 (Homo sapiens), P83916. AlphaScreen HP1-beta / biotin-H3K9me3 peptide binding. Potency, µM (doses to about 114 µM), without a hit: top-dose activity change, negative = inhibition, usual class: inhibitors. 390,000 tested, 0.56% active. AID 540317, 2011; also: potency is read from the fitted curve at half-maximal effect; nearly all actives have a fitted effect of over 70% in size
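HP1-beta protein (50 nM final) preincubated 30 min at room temperature with biotinylated H3(1-18)K9me3 peptide (50 nM) in PBS pH 7.4, 0.01% Tween-20, then compound added for 30 min. AlphaScreen streptavidin donor/nickel chelate acceptor beads (10 ug/mL final), 30 min dark, luminescence read.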
JMJD2A Tudor: qHTS Assay for Inhibitors of JMJD2A-Tudor Domain; AlphaScreen JMJD2A-Tudor / H3K4me3 peptide binding; Potency, µM (titrated, usually from 114 µM), without a hit: top-dose activity change, negative = inhibition, usual class: inhibitors; Lysine-specific demethylase 4A (Homo sapiens), O75164; 390,000 tested, 4.4% active; AID 504339, 2011; also: potency is read from the fitted curve at half-maximal effect; % is scaled to controls: 0 for no effect and ±100 for the full control effect; nearly all actives have a fitted effect of over 50% in size
PI5P4K alpha inh: qHTS for Inhibitors of phosphatidylinositol 5-phosphate 4-kinase (PI5P4K). Phosphatidylinositol 5-phosphate 4-kinase type-2 alpha (Homo sapiens), P48426. 330,000 tested, 1.2% active. AID 652105, 2013. PI5P4Kalpha enzyme, ADP-Glo luminescence, 60 min; stronger effect = lower value. max response, %; active = max response of -50% or lower; inconclusive = between -30% and -50%; inactive = -30% or higher; also: value at the top dose of about 77 µM; % is scaled to controls: 0 for no effect and ±100 for the full control effect
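ADP-Glo luminescence end-point after a 60 min room-temperature kinase reaction. PI5P4Kalpha and substrate in HEPES pH 7.4 buffer with EGTA, 0.1% CHAPS and 5% DMSO; ATP at 5 microM final.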
L3MBTL1 block: qHTS Assay for the Inhibitors of L3MBTL1; 230,000 tested, 0.66% active; Lethal(3)malignant brain tumor-like protein 1 (Homo sapiens), Q9Y468; AlphaScreen L3MBTL1–H3K9me1 peptide binding; AID 485360, 2010; Potency, µM (doses to about 57.1 µM), for inactives: at the highest dose activity, negative = inhibition, most hits filed as inhibitors; also: potency is read from the fitted curve at half-maximal effect; % is scaled to controls: 0 for no effect and ±100 for the full control effect; nearly all actives have a fitted effect of over 60% in size
Target sequence (Q9Y468 whole entry, looked up): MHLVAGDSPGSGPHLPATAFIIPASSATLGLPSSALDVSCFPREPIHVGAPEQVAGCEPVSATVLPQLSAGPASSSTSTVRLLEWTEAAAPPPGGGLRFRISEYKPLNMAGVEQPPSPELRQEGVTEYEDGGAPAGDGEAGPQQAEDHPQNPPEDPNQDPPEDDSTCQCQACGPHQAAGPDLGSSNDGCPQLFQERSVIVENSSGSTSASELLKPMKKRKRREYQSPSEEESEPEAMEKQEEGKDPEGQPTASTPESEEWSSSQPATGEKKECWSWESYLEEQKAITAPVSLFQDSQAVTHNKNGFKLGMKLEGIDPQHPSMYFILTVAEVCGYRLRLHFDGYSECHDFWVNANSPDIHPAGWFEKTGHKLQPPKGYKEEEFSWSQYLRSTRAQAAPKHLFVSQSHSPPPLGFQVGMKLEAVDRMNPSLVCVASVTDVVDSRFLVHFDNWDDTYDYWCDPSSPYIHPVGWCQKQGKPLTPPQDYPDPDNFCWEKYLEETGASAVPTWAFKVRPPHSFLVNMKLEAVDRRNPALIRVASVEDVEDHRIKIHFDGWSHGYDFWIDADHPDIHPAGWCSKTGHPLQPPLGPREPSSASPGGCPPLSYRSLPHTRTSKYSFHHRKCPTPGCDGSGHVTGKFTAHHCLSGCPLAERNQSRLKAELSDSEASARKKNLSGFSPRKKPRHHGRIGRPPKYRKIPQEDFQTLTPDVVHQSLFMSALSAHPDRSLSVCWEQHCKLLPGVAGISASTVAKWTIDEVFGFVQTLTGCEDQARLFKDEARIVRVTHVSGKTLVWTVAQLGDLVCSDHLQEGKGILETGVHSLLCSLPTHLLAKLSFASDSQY
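L3MBTL1 50 nM + b-AHA-H3(1-15)K9me1 75 nM, 30 min RT; compound added, 30 min RT; streptavidin donor/Ni-chelate acceptor beads 10 ug/mL each final, 30 min RT dark; AlphaScreen read.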
BAZ2B block: qHTS Assay for Inhibitors of BAZ2B | Bromodomain adjacent to zinc finger domain protein 2B (Homo sapiens), Q9UIF8 | Potency, µM (highest dose often 114 µM), for the others: at the top dose activity change, negative = inhibition, hits mostly inhibitors | AlphaScreen BAZ2B-H3K14Ac peptide displacement | AID 504333, 2011 | 360,000 tested, 4.4% active; also: potency is read from the fitted curve at half-maximal effect; % is scaled to controls: 0 for no effect and ±100 for the full control effect; nearly all actives have a fitted effect of over 60% in size
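Complex of BAZ2B and biotin-H3K14Ac (50 nM apiece) forms over 30 min at RT, then faces library compounds up to 110 uM for another 30 min; AlphaScreen beads added, 20 min dark incubation, luminescence read.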
Active calls of the source: *; ? = inconclusive; . = no result shown; [ ] = remark or other dose. Most compounds without a hit are left out; they make up all but 5.7% or so of the library. Unless noted, calls follow the shape of the dose curve; as a rule, active = well fitted inhibition curve with a large enough effect; inconclusive = small, poorly fitted or top-dose-only effect; inactive = no such curve, though single readings can be large or run the other way.

SMILES	JMJD2E inh	HP1b binding inh	JMJD2A Tudor	PI5P4K alpha inh	L3MBTL1 block	BAZ2B block
CCOc1ccc(N=C/C=C/c2ccccc2)c(O)c1	10µM*	?	56.2µM*	-21.3	-11.8%	35.5µM*
Cn1c(=O)c2c(ncn2CC(=O)OCC(=O)Nc2cccc(C#N)c2)n(C)c1=O	.	.	.	0.1	.	.
Cc1sc2nc(CN3CCCC3)nc(N3CCN(S(=O)(=O)c4ccccc4)CC3)c2c1C	.	11.5%	-32.0%	-8.0	-7.3%	-22.0%
N#Cc1c(NC(NC(=O)c2ccco2)C(=O)c2ccccc2)sc2c1CCCC2 (configuration not stated)	?	-26.0%	50.1µM*	.	-11.2%	-37.0%
N#C/C(=C/c1ccc(O)c(O)c1)c1nc2ccccc2[nH]1	.	?	28.2µM*	?	.	7.94µM*
CCOc1cc(CNc2ccc(OC)cc2)cc(Br)c1OCC(=O)NC(C)(C)C	-7.9%	?	22.4µM*	.	?	17.8µM*
COc1ccc(CCCNC(=O)C2(C)Cc3c(-c4cccc(C(N)=O)c4)ccnc3O2)cc1 (configuration not stated)	.	.	.	-6.7	.	.
COc1ccc(Nc2cc(C(=O)NCc3ccco3)c3ccccc3n2)c(OC)c1	-4.3%	-23.6%	?	2.4	-0.6%	50.1µM*
O=C(NC(=S)Nc1c(Cl)ccc2nsnc12)c1ccco1	-1.8%	?	-28.5%	-7.1	-5.9%	-35.3%
CC#CCN1c2ccccc2[C@]23C[C@@H](C(=O)OC)N(S(=O)(=O)CCCC)C2=NC(C(=O)OC)=C(C(=O)OC)[C@H]13	10.7%[11.4 µM]	.	.	.	.	.
O=C(/C=C/c1cc[n+](CC(=O)c2ccc3cccc4c3c2CC4)cc1)c1ccc2cccc3c2c1CC3	?	7.9%	-18.4%[11.4 µM]	-69.0*	.	?
COc1ccc(N2CCN(CCCNC(=O)C(=O)c3c(C)n(C)c4ccccc34)CC2)cc1	.	26.2%	?	1.7	.	35.5µM*
CC1(C)OC(=O)C(=Cc2ccc(-c3ccc(S(N)(=O)=O)cc3)o2)C(=O)O1	?	-14.3%	-7.7%	-58.8*	?	-19.2%
Cc1ccc(-c2[nH]ncc2CNC(C)c2ccccc2)cc1 (configuration not stated)	.	?	4.47µM*	.	.	.
Cn1cccc1/C=C1\SC(=S)N(NC(=O)c2ccccc2Cl)C1=O	-0.2%	12.9%	-12.6%	-4.1	-9.9%	?
Cc1nc(SCc2nc3c(F)cccc3[nH]2)c2oc3ccccc3c2n1	.	29.3%	79.4µM*	.	9.7%	.
Cc1[nH]n2c(=O)cc(-c3ccc(Cl)cc3)nc2c1-c1ccccc1	.	-3.7%	?	.	.	31.6µM*
CSc1ccccc1C(=O)C1CCCN(C(=O)c2cncs2)C1 (configuration not stated)	.	17.4%	20µM*	-28.5	.	-17.4%
CCSc1ncc(Cl)c(C(=O)N(Cc2ccc(N(C)C)cc2)C2CCS(=O)(=O)C2)n1 (configuration not stated)	-3.3%	-19.5%	?	2.1	-8.5%	?
CC(C)n1c(=S)[nH]c2c1c(=O)[nH]c(=O)n2C	7.94µM*	10µM*	2µM*	-75.9*	-6.4%	?
Cc1c(Br)c(=O)oc2c(Br)c(O)c(O)cc12	?	-11.4%	44.7µM*	-62.9*	3.55µM*	?
COc1cc2cc(CN(Cc3cccnc3)C(=O)Nc3ccccc3F)c(=O)[nH]c2cc1OC	?	26.7%	-18.7%	-2.4	0.7%	-0.4%
COc1cccc(NC(=O)CSc2nc(=O)n(Cc3ccccn3)c3c2CCC3)c1	.	10.2%	-3.9%	.	.	-6.4%
CC1CCN(c2oc(-c3ccccc3Cl)nc2C#N)CC1	?	?	?	22.5	?	10µM*
COc1ccc(C(=O)N2CCC(C(=O)O)CC2)c2ccccc12	.	13.4%	-11.0%	-5.8	.	-1.3%
SMILES	JMJD2E inh	HP1b binding inh	JMJD2A Tudor	PI5P4K alpha inh	L3MBTL1 block	BAZ2B block
O=C(O)C1CCNCC1	-0.3%	.	.	.	.	.
O=C(CCS(=O)(=O)c1ccccc1)Nc1nc(-c2ccccn2)cs1	.	29.9%	89.1µM*	-3.2	.	.
CCOc1cc(N2CCOCC2)c(OCC)cc1NC(=O)c1c(C)noc1C	.	17.7%	-16.4%	6.9	-9.7%	-1.8%
C=CCn1c(O)c(N=Nc2ccccc2O)c2ccccc21	.	5.7%	?	22.4	-14.3%	?
CN(C)CCn1nnnc1SCC1=C(C(=O)O)N2C(=O)[C@@H](NC(=O)Cc3csc(N)n3)[C@H]2SC1	.	29.1%	56.2µM*	-3.0	28.2µM*	50.1µM*
Cc1cc(C(=O)Nc2ccccc2C(=O)O)ccc1NC(=O)COc1cccc(C)c1C	.	19.9%	-18.6%	-6.3	.	-17.7%
COC(=O)c1cccc(Cn2c(Cl)c(/C=N/Nc3ccccc3C)sc2=O)c1	?	-13.3%	?	-12.1	-22.4%	35.5µM*
Cc1ccc(Cn2ncc3c(NN)ncnc32)cc1	.	26.6%	?	-1.1	.	50.1µM*
